# Assay outcomes as filed in PubChem.
# PLK1 PBD block: PLK1 (human) polo-box domain binding inhibition | 360,000 compounds, 2.8% hits | Potency, µM, inactives show max response, negative = inhibition, actives largely listed as inhibitors | Plk1 PBD binding of FITC phosphopeptide, fluorescence polarization | P53350; further: series mostly up to about 57 µM; nearly all actives have a fitted effect of over 65% in size
# DT40 TDP1 CPT: DT40-hTDP1 cell growth loss with CPT | chicken DT40 Tdp1-/-;hTDP1 cells + 20 nM CPT, ATP luminescence, 48 h | Potency, µM (highest dose often 46.2 µM), for the others: top-dose activity change, negative = growth inhibition, hits mostly inhibitors | 420,000 compounds, 12% hits; further: nearly all actives have a fitted effect of over 55% in size
#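 Chicken DT40 Tdp1-/- cells stably complemented with human TDP1 were seeded at 400 cells/well in medium containing 20 nM camptothecin, exposed to pin-transferred compounds, and grown at 37 °C for at least 48 hr. Viability was read as ATP luminescence.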
# KAT2A inh: blocks human GCN5L2 histone acetyltransferase | Q92830 | GCN5L2 HAT assay, ThioGlo1 CoA-SH fluorescence | Potency, µM (titrated, usually from 58.9 µM), for the others: at the highest dose activity change, negative = inhibition, actives largely listed as inhibitors | 390,000 compounds, 0.21% hits | AID 504327
#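 Enzyme at 20nM final was mixed with library compounds for 15 min at room temperature. Peptide H3(1-25) at 75uM, acetyl-CoA at 70uM and ThioGlo1 at 50uM were then added. Plates were read immediately and after 20 min (Ex340nm/Em540nm).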
# VDR inh: vitamin D3 receptor (human) inhibition; VDR-SRC2-3 peptide fluorescence polarization, 2 h; 400,000 compounds, 0.93% hits; P11473; AID 504847; Potency, µM, without a hit: max response, negative = inhibition, actives largely listed as inhibitors
# Target sequence (P11473 whole entry, looked up): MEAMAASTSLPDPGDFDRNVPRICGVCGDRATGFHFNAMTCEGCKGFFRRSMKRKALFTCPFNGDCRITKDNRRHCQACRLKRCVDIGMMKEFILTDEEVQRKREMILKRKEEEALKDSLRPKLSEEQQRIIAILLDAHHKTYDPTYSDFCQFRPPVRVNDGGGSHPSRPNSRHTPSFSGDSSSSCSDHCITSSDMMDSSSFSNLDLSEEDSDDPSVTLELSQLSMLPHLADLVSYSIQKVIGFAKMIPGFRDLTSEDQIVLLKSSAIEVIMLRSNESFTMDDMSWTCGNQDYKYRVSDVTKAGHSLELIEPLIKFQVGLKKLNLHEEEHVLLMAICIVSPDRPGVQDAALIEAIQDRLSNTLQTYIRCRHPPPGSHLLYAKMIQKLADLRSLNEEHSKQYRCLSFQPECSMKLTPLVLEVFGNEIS
#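 Fluorescence polarization assay of small-molecule disruption of VDR binding to coregulator peptide SRC2-3. Compounds and controls pin-transferred, then read after 2 h incubation at ambient room temperature.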
# TDP1 inh: blocks human tyrosyl-DNA phosphodiesterase 1. recombinant TDP1, AlphaScreen DNA substrate cleavage. Potency, µM (series often up to 130 µM), for the others: at the top dose activity change, negative = inhibition, hits mostly inhibitors. Q9NUW8. 350,000 compounds, 0.28% hits; further: nearly all actives have a fitted effect of over 40% in size
#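 Steps: enzyme plus compound, 15 min RT; add biotin/phosphotyrosine-FITC oligonucleotide (15 nM final), react 5 min; add donor/acceptor beads (10 ug/ml final), 10 min; read AlphaScreen. Tdp1 at 1 nM final.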
# TDP1 cell noCPT: qHTS for Inhibitors of human tyrosyl-DNA phosphodiesterase 1 (TDP1): qHTS in cells in absence of CPT | DT40 Tdp1-/- hTDP1 cells, no CPT, ATP luminescence, 48 h | Potency, µM (titrated, usually from 46.2 µM), for the others: at the top dose activity change, negative = growth inhibition, hits mostly inhibitors | 420,000 compounds, 15% hits; further: nearly all actives have a fitted effect of over 55% in size
#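 Chicken DT40 Tdp1-/- cells complemented with human TDP1, screened without camptothecin (DMSO vehicle only), 400 cells/well. Compounds pin-transferred, cells incubated at 37 °C for at least 48 hr. Growth read as ATP-dependent luminescence (CellTiter-Glo, 30 min at RT).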
# Starred values were filed as active, the others as inactive; u = inconclusive; x = no result shown; ! = not confirmed by another sample; [ ] = another dose, or the depositor's remark. Most compounds without a hit are left out; they make up all but 18% or so of the library. The call rests on the fitted dose curve; in most records, active means well fitted curve in the direction sought with a large enough effect; inconclusive means small, poorly fitted or top-dose-only effect, or another doubt; inactive means no such curve, though single readings can be large; an effect the other way counts as inactive or inconclusive. On the % scale 0 is the no-effect control and ±100 the full control effect; potency means the concentration at half of the fitted maximal effect.
SMILES,PLK1 PBD block,DT40 TDP1 CPT,KAT2A inh,VDR inh,TDP1 inh,TDP1 cell noCPT
c1ccc(CCN2CCCCC2)nc1,-5.3%,8.6%,x,-4.7%,x,-7.6%
Cc1c(CCC(=O)N2CCCCC2)c(=O)oc2cc3occ(C(C)(C)C)c3cc12,x,11.6µM*,-1.9%,0.7%,4.7%,11.6µM*
CCOc1ccc(OC(=O)c2ccc3c(=O)n4c(nc3c2)CCC4)cc1,-7.5%,u,-13.7%,-10.5%,x,u
COC(=O)C1=C(c2ccc(F)cc2F)C[C@@H]2CC[C@H]1N2C(=O)NCc1ccc2c(c1)OCO2,0.8%,u,-1.8%,-6.2%,-0.3%,u
CC(=O)c1ccc2c(c1)C1C(Cl)C(Sc3ccccc3[N+](=O)[O-])CC1C(c1ccccc1)N2 (stereo not given),15µM*,11.6µM*,-28.0%,u,8.2%,14.6µM*
CCc1cccc(NC(=O)Cn2c(=O)oc3cc(S(=O)(=O)N4CCOCC4)ccc32)c1,2.0%,23.1µM*,-8.0%,-12.9%,3.9%,14.6µM*
O=C(CCS(=O)(=O)c1ccc(Cl)cc1)Nc1cccc(S(=O)(=O)N2CCCCCC2)c1,-5.4%,u,x,7.8%,x,u
O=C1c2cccc3cccc(c23)C(=O)N1CCN1CCN(C(=S)Nc2ccccc2)CC1,-6.1%,u,2.9%,9.1%,8.1%,u
CCOc1cc(C2C(C#N)=C(N)Oc3c2c(=O)oc2ccccc32)ccc1OC(=O)c1cccs1 (stereo not given),5.8%,-5.8%,-5.5%,-3.2%,2.3%,-18.7%
CC(C)(C)c1ccc(/C=C2\Oc3cc(OC(=O)N4CCOCC4)ccc3C2=O)cc1,-9.0%,16.4µM*,1.1%,-19.7%,-5.6%,25.9µM*
c1ccc2c(CN3CCCCC3)c[nH]c2c1,2.9%,8.2µM*,-12.2%,10.8%,2.4%,u
O=C(Oc1ccccc1)N1CCC[C@@]2(CCN(C(c3ccccc3)c3ccccc3)C2)C1,x,-8.0%,-20.7%,0.0%,x,-23.5%
ClCC(Cl)CCl,x,x,x,x,6.5%,x
CCC(C)C(=O)OC1C[C@@]2(C)C(c3ccoc3)OC(=O)CC23OC2(C)OC34C(OC(=O)C(C)C)[C@]3(O)C(OC(=O)C5(C)OC5C)[C@]5(C)CC3(O)[C@](C)(C5CC(=O)OC)C14O2 (stereo not given in full),x,u,-19.7%,-2.8%,1.0%,u
N#CC(O)c1ccccc1 (stereo not given),x,x,x,x,13.2%,x
COC(=O)C1=C(c2cccc(OC)c2OC)C[C@@H]2CC[C@H]1N2C(=O)NC1CCCCC1,10.4%,-22.7%,x,5.4%,x,u
Cc1nn(CCC#N)c2c1P(=S)(N1CCCC1)OC(c1ccc(F)cc1)=N2 (stereo not given),13.4µM*,29.1µM*,-16.0%,25.1µM*,-8.0%,u
CNCCC(Oc1ccc(C(F)(F)F)cc1)c1ccccc1 (stereo not given),-1.6%,u,-8.9%,10.4%,6.0%,25.9µM*
CCOC(=O)c1nc2ccccc2c(=O)n1-c1ccc(C)cc1C,-6.1%,8.2µM*,17.6%,-13.3%,0.0%,10.3µM*
CCC(=O)Nc1cc(C(=O)O)ccc1S(=O)(=O)c1ccc(C)cc1,u,12.6%,-19.3%,7.9%,20µM*,3.0%
COc1ccc(-c2nnc3sc(C4CCCCC4)nn23)cc1OC,-10.1%,18.4µM*,2.4%,-8.0%,3.6%,14.6µM*
O=C(CN1CC(c2ccccc2)CC1=O)Nc1cccc(F)c1 (stereo not given),u,2.5%,-0.6%,-9.6%,-2.6%,-5.8%
c1ccc(CNc2c3c(nc4ccccc24)CCC3)cc1,-5.7%,u,-7.1%,0.1%,x,14.6µM*
COC(=O)C1=C(C)NC(=S)NC1c1ccc(N(CCCl)CCCl)cc1Cl (stereo not given),-0.6%,9.2µM*,x,u,x,20.6µM*
C[C@H]1C(=O)O[C@@H]2CCN3CC=C(COC(=O)[C@@](C)(O)[C@@]1(C)O)[C@H]23,x,x,7.8%[21.4 µM],-3.8%,11.3%[21 µM],x
SMILES,PLK1 PBD block,DT40 TDP1 CPT,KAT2A inh,VDR inh,TDP1 inh,TDP1 cell noCPT
Cc1cc(C(=O)OCC(=O)Nc2ccc(F)cc2)c(C)n1C1CC1,3.2%,-0.6%,-7.0%,-12.1%,7.1%,-10.7%
O=c1c2ccccc2nc(-c2ccccc2)n1-c1ccncc1,-5.2%,u,22.7%,5.8%,2.1%,-5.7%
CC(C)(C)n1nnnc1C(CCc1ccccc1)N1CCC(n2c(=O)[nH]c3ccccc32)CC1 (stereo not given),-8.3%,13µM*,x,x,x,13µM*
COC(=O)C1=C(c2ccc(OCc3ccccc3)cc2)C[C@@H]2CC[C@H]1N2C(=O)NCc1ccc([N+](=O)[O-])cc1,-2.6%,20.6µM*,-10.9%,-9.8%,2.3%,11.6µM*
COC(=O)C1=C(C)n2nnnc2NC1c1ccc(Cl)cc1 (stereo not given),-6.5%,u,5.2%,14.9%,4.5%,-27.0%
COc1ccc(C#Cc2ccc3c(c2)O[C@H](CN(C)S(=O)(=O)c2ccccc2F)[C@H](C)CN([C@H](C)CO)S3(=O)=O)cc1,-2.5%,u,x,x,x,20.6µM*
O=C(NC12CC3CC(CC(C3)C1)C2)OC1CN2CCC1CC2 (stereo not given),-5.3%,3.6%,-1.1%,-9.5%,-3.8%,u
Cc1cc(C)cc(-n2c(SCC(=O)NCc3ccc(F)cc3)nc3c([nH]c4ccccc43)c2=O)c1,x,u,-7.3%,7.5%,-1.1%,16.4µM*
CCCCOCCOP(=O)(OCCOCCCC)OCCOCCCC,x,x,x,x,10.4%,x
Cc1ccc(-c2nc(CS(=O)CC(=O)N3CCC4(CC3)OCCO4)c(C)o2)cc1 (stereo not given),x,x,0.1%,x,3.4%,x
O=c1c2ccccc2nc(-c2ccc([N+](=O)[O-])cc2)n1-c1ccccc1,3.7%,-26.3%,8.5%,11.5%,0.6%,-4.2%
COc1ccc(C(=O)C2CCCN(Cc3ccc(C)s3)C2)c(OC)c1 (stereo not given),3.1%,u,3.2%,17.9%,0.0%,20.6µM*
Cc1noc(C)c1C(=O)N1CCC[C@@]2(CCN(CC(C)C)C2)C1,x,-9.3%,-2.0%,7.0%,x,-12.7%
COc1cc2[nH]c(=O)n(Cc3ccc(C(=O)N4CCN(c5ccc(Cl)cc5)CC4)cc3)c(=O)c2cc1OC,x,3.26µM*,-17.1%,-7.3%,2.9%,2.91µM*
C[C@H]1CC[C@@H]2[C@@H](C)[C@H]3[C@H](C[C@H]4[C@@H]5CC=C6C[C@@H](O[C@@H]7O[C@H](CO)[C@H](O)[C@H](O[C@@H]8O[C@H](CO)[C@@H](O)[C@H](O)[C@H]8O)[C@H]7O[C@@H]7O[C@@H](C)[C@H](O)[C@@H](O)[C@H]7O)CC[C@]6(C)[C@H]5CC[C@]34C)N2C1,12.3%,14.6µM*,-1.6%,-0.5%,-2.7%,u
NC(=O)c1cn(C2OC(CO)C(O)C2O)c2ncnc(N)c12 (stereo not given),0.5%,0.0082µM*,-3.8%,-0.3%,0.0%,0.0164µM*
N#Cc1c(Br)n(C2OC(CO)C(O)C2O)c2ncnc(N)c12 (stereo not given),-3.4%,1.46µM*,x,-21.7%,x,1.16µM*
CC(=O)NC1=C(N2CC2C)C(=O)C(NC(C)=O)=C(N2CC2C)C1=O (stereo not given),-4.8%,1.84µM*,x,-4.0%,x,4.61µM*
